{"source": "ChEMBL document CHEMBL1157539", "about": "“Thousands of chemical starting points for antimalarial lead identification” (Nature, 2010)"}
{"test_system": "Plasmodium falciparum", "experiment": "GSK_TCMDC: Inhibition of Plasmodium falciparum Dd2 in whole red blood cells, using parasite LDH activity as an index of growth. Test compounds present at 2uM", "format": "functional", "units": {"Inhibition": "%"}}
{"smiles": "CCCc1c(C(=O)Nc2ccc3c(c2)CCN(C2CCC2)CC3)cnn1-c1ccc(Cl)cc1.O=C(O)C(F)(F)F", "Inhibition": 12}
{"smiles": "Cc1ccc(Sc2ccc(NC(=O)CN3CCN(C(=O)c4ccco4)CC3)cc2)cc1C", "Inhibition": 84}
{"smiles": "O=C(CSc1nc(-c2ccccc2Cl)ns1)Nc1ccc2c(c1)OCO2", "Inhibition": 77}
{"smiles": "FC(F)(F)c1ccc2[nH]c(-c3cccc(-c4cccc(CNCc5cnn(-c6ccccc6)n5)c4)c3)nc2c1.O=C(O)C(F)(F)F", "Inhibition": 28}
{"smiles": "O=C(Nc1ccnc(N2CC3CC2CN3Cc2cccc(O)c2)c1)c1ccc(F)cc1.O=C(O)C(F)(F)F", "note": "(stereo not drawn)", "Inhibition": 0}
{"smiles": "CN1CCC(C(=O)Nc2cccc(-c3ccc(-c4nc5cc(C(F)(F)F)ccc5[nH]4)s3)c2)CC1", "Inhibition": 95}
{"smiles": "COc1ccc2ncc(F)c([C@H](O)CN3CCC(NCc4ccc5c(c4)OCCO5)CC3)c2c1.Cl", "Inhibition": 99}
{"smiles": "COc1ccc(C(C)Nc2nc(N)c3cc(OC)c(OC)cc3n2)cc1.Cl", "note": "(stereo not drawn)", "Inhibition": 28}
{"smiles": "Cc1ccc(C)c(NC(=O)Nc2ccc(C)c(-c3ccc(C(=O)Nc4ccncc4)cc3)c2)c1", "Inhibition": 59}
{"smiles": "Cc1ccc(C(=O)Nc2cccc(CN3CCCN(Cc4ccc(O)cc4)CC3)c2)cc1.O=C(O)C(F)(F)F", "Inhibition": 5}
{"smiles": "NC(=O)c1ccc(C(=O)Nc2cccc(-c3csc(-c4nc5ccccc5[nH]4)c3)c2)cc1", "Inhibition": 35}
{"smiles": "O=C(Nc1ccc(OC2CCN(Cc3ccsc3)C2)c(Cl)c1)c1ccsc1.O=C(O)C(F)(F)F", "note": "(stereo not drawn)", "Inhibition": 70}
{"smiles": "COc1cccc(CN2CCCN(Cc3cccc(NC(=O)c4ccc(Cl)c(Cl)c4)c3)CC2)c1.O=C(O)C(F)(F)F", "Inhibition": 11}
